What all share (test): DAPPL (digital affinity profiling via proximity ligation, sequencing); 10 mM Tris-HCl pH 7.5, 50 mM NaCl, 1 mM DTT, 4% glycerol, room temperature, 30 min; GST-TFs on glutathione beads, 16-mer random dsDNA library, 0.1% formaldehyde crosslink after washing; high values mean tight binding
What all share (conditions): protein: recombinant; tags: N-terminal GST; dsDNA, one strand shown

One experiment has as its target T1, ERF (Homo sapiens, UniProt P50548 1-548).
T1 sequence: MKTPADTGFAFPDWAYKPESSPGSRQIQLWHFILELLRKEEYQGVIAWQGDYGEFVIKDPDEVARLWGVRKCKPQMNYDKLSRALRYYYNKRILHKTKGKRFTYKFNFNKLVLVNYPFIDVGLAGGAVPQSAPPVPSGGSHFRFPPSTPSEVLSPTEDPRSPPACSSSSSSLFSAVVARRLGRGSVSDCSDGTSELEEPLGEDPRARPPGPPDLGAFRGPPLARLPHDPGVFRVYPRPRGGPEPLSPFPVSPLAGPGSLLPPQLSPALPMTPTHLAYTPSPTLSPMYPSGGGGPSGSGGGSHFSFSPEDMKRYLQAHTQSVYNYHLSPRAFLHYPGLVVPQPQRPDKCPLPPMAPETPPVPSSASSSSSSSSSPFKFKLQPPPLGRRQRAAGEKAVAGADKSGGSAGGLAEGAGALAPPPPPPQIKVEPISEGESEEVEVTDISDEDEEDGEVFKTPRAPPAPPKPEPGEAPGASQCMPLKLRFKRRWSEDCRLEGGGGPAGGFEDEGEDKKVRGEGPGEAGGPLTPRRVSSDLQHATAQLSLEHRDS
A digest of the protocol: (§1)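 Sequencing on an Illumina NextSeq500 followed washing, crosslinking with 0.1% formaldehyde, proximity ligation (BsaI/T4 ligase, 1 h, 37 °C) and PCR amplification of pools that had been incubated for 30 min at room temperature with 200 nmole of a random double-stranded 16-mer DNA library in Tris/NaCl/DTT/glycerol buffer. Each pool held DNA-barcoded human transcription factors, expressed in yeast as GST fusions and captured on glutathione beads, plus a tag-only sample. Binding signal is a hexamer's read frequency for a factor divided by its frequency in the tag-only sample.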

The next experiment has as its target T2, ETV3L (Homo sapiens, UniProt Q6ZN32 1-361).
T2 sequence: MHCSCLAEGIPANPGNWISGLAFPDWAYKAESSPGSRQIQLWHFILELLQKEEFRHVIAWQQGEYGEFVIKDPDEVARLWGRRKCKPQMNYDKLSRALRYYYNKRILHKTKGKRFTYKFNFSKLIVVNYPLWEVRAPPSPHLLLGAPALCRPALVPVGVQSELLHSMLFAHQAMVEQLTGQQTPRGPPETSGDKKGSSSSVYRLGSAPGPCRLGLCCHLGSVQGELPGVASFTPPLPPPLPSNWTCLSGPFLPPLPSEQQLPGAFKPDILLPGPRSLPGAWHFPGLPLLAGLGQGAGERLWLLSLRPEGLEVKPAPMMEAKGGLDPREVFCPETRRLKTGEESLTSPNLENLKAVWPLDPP
A digest of the protocol:
as §1

For the next experiment, the target named is T3, ETS2 (Homo sapiens, UniProt P15036 1-469).
T3 sequence: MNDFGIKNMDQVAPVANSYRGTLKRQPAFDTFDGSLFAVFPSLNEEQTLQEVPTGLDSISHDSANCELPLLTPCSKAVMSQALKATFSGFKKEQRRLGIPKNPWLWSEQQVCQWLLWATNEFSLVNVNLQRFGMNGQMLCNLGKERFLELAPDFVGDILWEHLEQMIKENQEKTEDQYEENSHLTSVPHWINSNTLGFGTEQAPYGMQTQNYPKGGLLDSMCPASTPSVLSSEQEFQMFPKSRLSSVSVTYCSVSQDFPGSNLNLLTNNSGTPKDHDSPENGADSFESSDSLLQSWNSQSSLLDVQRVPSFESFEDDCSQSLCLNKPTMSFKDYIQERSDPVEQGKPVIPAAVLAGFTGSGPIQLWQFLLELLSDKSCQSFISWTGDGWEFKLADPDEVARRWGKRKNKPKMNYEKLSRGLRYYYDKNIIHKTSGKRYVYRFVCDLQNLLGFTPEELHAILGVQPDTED
A digest of the protocol:
as §1

The target in the next experiment is T4, SPDEF (Homo sapiens, UniProt O95238 1-335).
T4 sequence: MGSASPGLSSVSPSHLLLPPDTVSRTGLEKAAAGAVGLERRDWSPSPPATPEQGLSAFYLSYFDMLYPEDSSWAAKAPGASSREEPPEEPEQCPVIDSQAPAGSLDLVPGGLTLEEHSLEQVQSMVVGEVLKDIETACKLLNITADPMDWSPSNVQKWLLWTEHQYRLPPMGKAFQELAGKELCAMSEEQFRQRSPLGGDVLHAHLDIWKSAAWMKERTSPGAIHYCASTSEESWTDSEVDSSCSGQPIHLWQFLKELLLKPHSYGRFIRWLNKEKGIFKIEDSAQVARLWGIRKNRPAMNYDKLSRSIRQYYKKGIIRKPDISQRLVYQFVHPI
A digest of the protocol: as §1

The next experiment deals with T5, ETV7 (Homo sapiens, UniProt Q9Y603 1-341).
T5 sequence: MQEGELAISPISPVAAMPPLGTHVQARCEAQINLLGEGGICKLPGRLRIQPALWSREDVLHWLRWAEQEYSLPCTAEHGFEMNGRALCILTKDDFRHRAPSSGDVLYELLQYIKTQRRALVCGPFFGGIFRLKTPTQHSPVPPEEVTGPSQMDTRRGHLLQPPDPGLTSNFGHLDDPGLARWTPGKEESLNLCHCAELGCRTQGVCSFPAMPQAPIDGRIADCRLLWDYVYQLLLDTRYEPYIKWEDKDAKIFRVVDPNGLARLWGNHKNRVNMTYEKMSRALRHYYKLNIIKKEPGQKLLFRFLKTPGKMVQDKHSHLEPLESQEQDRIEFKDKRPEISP
A digest of the protocol:
as §1

A further experiment concerns the target T6, ELF5 (Homo sapiens, UniProt Q9UKW6-2 1-255).
T6 sequence: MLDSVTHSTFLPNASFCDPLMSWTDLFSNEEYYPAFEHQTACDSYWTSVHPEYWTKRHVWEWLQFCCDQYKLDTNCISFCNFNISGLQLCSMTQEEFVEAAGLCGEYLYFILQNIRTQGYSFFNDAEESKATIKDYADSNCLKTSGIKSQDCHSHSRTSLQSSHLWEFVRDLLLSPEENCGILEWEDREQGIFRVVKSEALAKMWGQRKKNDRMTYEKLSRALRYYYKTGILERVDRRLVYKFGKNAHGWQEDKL
A digest of the protocol: as §1

A further experiment concerns the target T7, ETV3 (Homo sapiens, UniProt P41162-2 1-143).
T7 sequence: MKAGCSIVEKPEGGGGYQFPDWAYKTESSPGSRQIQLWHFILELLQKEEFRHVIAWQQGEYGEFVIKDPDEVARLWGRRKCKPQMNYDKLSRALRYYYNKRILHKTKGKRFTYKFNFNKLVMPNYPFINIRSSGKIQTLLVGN
A digest of the protocol:
as §1

In a further experiment the target is ETV6 (Homo sapiens, UniProt P41212 1-452). A digest of the protocol:
as §1

Chain of ETV6 (P41212 whole entry): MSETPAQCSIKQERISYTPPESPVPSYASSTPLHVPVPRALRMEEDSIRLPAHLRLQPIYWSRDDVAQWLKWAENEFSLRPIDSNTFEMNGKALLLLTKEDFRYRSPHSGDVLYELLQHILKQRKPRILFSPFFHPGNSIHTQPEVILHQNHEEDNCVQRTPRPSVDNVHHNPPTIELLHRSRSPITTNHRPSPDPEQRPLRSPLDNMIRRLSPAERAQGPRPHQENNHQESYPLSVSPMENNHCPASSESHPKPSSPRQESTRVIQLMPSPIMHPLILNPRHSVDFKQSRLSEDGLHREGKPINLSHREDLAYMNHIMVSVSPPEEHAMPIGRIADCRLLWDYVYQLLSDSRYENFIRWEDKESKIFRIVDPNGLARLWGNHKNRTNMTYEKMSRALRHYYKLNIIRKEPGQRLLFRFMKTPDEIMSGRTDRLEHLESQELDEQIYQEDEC

ATACTC: the binding signal in the experiment with ERF was 1.36 fold enrichment (6-mer frequency, TF over GST control); with ETV3L, 1.22 fold enrichment (6-mer frequency, TF over GST control); in the experiment with ETS2 it was 1.26 fold enrichment (6-mer frequency, TF over GST control); with SPDEF it was 1.32 fold enrichment (6-mer frequency, TF over GST control); with ETV7, 1.23 fold enrichment (6-mer frequency, TF over GST control); in the experiment with ELF5 it was 1.25 fold enrichment (6-mer frequency, TF over GST control). Besides, the binding signal with ETV3 is 1.33 fold enrichment (6-mer frequency, TF over GST control); in the experiment with ETV6, 1.33 fold enrichment (6-mer frequency, TF over GST control).

For the sequence CCGAAA, the binding signal with ERF is 1.22 fold enrichment (6-mer frequency, TF over GST control); in the experiment with ETV3L, 1.2 fold enrichment (6-mer frequency, TF over GST control); with ETS2, 1.22 fold enrichment (6-mer frequency, TF over GST control); with SPDEF, 1.17 fold enrichment (6-mer frequency, TF over GST control); with ETV7, 1.24 fold enrichment (6-mer frequency, TF over GST control); in the experiment with ELF5 it was 1.18 fold enrichment (6-mer frequency, TF over GST control). Further, the binding signal with ETV3 was 1.19 fold enrichment (6-mer frequency, TF over GST control); with ETV6, 1.28 fold enrichment (6-mer frequency, TF over GST control).

CTGCAG: the binding signal is 1.07 fold enrichment (6-mer frequency, TF over GST control) with ERF; 1.18 fold enrichment (6-mer frequency, TF over GST control) in the experiment with ETV3L; 1.18 fold enrichment (6-mer frequency, TF over GST control) with ETS2; 1.1 fold enrichment (6-mer frequency, TF over GST control) with SPDEF; 1.13 fold enrichment (6-mer frequency, TF over GST control) with ETV7; 1.09 fold enrichment (6-mer frequency, TF over GST control) with ELF5. Moreover, the binding signal with ETV3 was 1.07 fold enrichment (6-mer frequency, TF over GST control); in the experiment with ETV6 it was 1.11 fold enrichment (6-mer frequency, TF over GST control).

For the sequence CCGGGT, the binding signal with ERF was 1.1 fold enrichment (6-mer frequency, TF over GST control); with ETV3L, 1.04 fold enrichment (6-mer frequency, TF over GST control); with ETS2 it was 1.24 fold enrichment (6-mer frequency, TF over GST control); with SPDEF, 1.79 fold enrichment (6-mer frequency, TF over GST control); with ETV7, 1.13 fold enrichment (6-mer frequency, TF over GST control); in the experiment with ELF5, 1.55 fold enrichment (6-mer frequency, TF over GST control). In addition, the binding signal in the experiment with ETV3 was 1.21 fold enrichment (6-mer frequency, TF over GST control); with ETV6, 1.21 fold enrichment (6-mer frequency, TF over GST control).

Consider CGTATG, for which the binding signal with ERF is 1.02 fold enrichment (6-mer frequency, TF over GST control); with ETV3L, 1.07 fold enrichment (6-mer frequency, TF over GST control); with ETS2, 1.11 fold enrichment (6-mer frequency, TF over GST control); with SPDEF, 1.05 fold enrichment (6-mer frequency, TF over GST control); with ETV7 it was 1.03 fold enrichment (6-mer frequency, TF over GST control); with ELF5, 1.04 fold enrichment (6-mer frequency, TF over GST control). Besides, the binding signal with ETV3 is 1.13 fold enrichment (6-mer frequency, TF over GST control); in the experiment with ETV6, 1.02 fold enrichment (6-mer frequency, TF over GST control).

As to ATATAT, the binding signal in the experiment with ERF was 1.51 fold enrichment (6-mer frequency, TF over GST control); in the experiment with ETV3L, 1.41 fold enrichment (6-mer frequency, TF over GST control); in the experiment with ETS2, 1.39 fold enrichment (6-mer frequency, TF over GST control); with SPDEF it was 1.43 fold enrichment (6-mer frequency, TF over GST control); in the experiment with ETV7, 1.29 fold enrichment (6-mer frequency, TF over GST control); with ELF5, 1.42 fold enrichment (6-mer frequency, TF over GST control). For the same sequence, the binding signal with ETV3 is 1.41 fold enrichment (6-mer frequency, TF over GST control); with ETV6, 1.44 fold enrichment (6-mer frequency, TF over GST control).

Turning to CACACT, the binding signal with ERF was 1.22 fold enrichment (6-mer frequency, TF over GST control); with ETV3L, 1.12 fold enrichment (6-mer frequency, TF over GST control); with ETS2 it was 1.14 fold enrichment (6-mer frequency, TF over GST control); with SPDEF, 1.13 fold enrichment (6-mer frequency, TF over GST control); with ETV7 it was 1.14 fold enrichment (6-mer frequency, TF over GST control); in the experiment with ELF5 it was 1.18 fold enrichment (6-mer frequency, TF over GST control). In addition, the binding signal was 1.18 fold enrichment (6-mer frequency, TF over GST control) with ETV3 and 1.15 fold enrichment (6-mer frequency, TF over GST control) with ETV6.

On to ACACCC, for which the binding signal with ERF was 1.17 fold enrichment (6-mer frequency, TF over GST control); with ETV3L it was 1.18 fold enrichment (6-mer frequency, TF over GST control); with ETS2 it was 1.09 fold enrichment (6-mer frequency, TF over GST control); in the experiment with SPDEF, 1.21 fold enrichment (6-mer frequency, TF over GST control); with ETV7, 1.09 fold enrichment (6-mer frequency, TF over GST control); with ELF5 it was 1.12 fold enrichment (6-mer frequency, TF over GST control). The binding signal with ETV3 was 1.14 fold enrichment (6-mer frequency, TF over GST control); with ETV6 it was 1.01 fold enrichment (6-mer frequency, TF over GST control).

As to TTACGT, the binding signal in the experiment with ERF was 1.11 fold enrichment (6-mer frequency, TF over GST control); with ETV3L it was 1.18 fold enrichment (6-mer frequency, TF over GST control); in the experiment with ETS2, 1.21 fold enrichment (6-mer frequency, TF over GST control); with SPDEF, 1.13 fold enrichment (6-mer frequency, TF over GST control); with ETV7, 1.14 fold enrichment (6-mer frequency, TF over GST control); with ELF5, 1.12 fold enrichment (6-mer frequency, TF over GST control). Besides, the binding signal with ETV3 was 1.15 fold enrichment (6-mer frequency, TF over GST control); in the experiment with ETV6, 1.09 fold enrichment (6-mer frequency, TF over GST control).

The values above are taken from publication PMC7862700, “An all-to-all approach to the identification of sequence-specific readers for epigenetic DNA modifications on cytosine”.
